Experimental findings from ChEMBL document CHEMBL3988442, “University of Dundee, Small-Polar-MMV Screening Library” (2021) are described below.

For some of these results: Measured potencies and affinities stand elsewhere.

Parameters in all cases: scale not given: direction of the effect not stated beside the values
The target of assay [1] is Protein translocase subunit SecA (Escherichia coli (strain K12)) (UniProt P10408). In words: Assay to Identify E. coli SecA ATPase Inhibitors. As to conditions: 30 µM. It is filed as functional.
Assay [2] has as its target T1, Ubiquitin-activating enzyme e1, putative (Leishmania donovani (strain BPK282A1)) (UniProt E9BSI1).
T1 sequence (whole entry): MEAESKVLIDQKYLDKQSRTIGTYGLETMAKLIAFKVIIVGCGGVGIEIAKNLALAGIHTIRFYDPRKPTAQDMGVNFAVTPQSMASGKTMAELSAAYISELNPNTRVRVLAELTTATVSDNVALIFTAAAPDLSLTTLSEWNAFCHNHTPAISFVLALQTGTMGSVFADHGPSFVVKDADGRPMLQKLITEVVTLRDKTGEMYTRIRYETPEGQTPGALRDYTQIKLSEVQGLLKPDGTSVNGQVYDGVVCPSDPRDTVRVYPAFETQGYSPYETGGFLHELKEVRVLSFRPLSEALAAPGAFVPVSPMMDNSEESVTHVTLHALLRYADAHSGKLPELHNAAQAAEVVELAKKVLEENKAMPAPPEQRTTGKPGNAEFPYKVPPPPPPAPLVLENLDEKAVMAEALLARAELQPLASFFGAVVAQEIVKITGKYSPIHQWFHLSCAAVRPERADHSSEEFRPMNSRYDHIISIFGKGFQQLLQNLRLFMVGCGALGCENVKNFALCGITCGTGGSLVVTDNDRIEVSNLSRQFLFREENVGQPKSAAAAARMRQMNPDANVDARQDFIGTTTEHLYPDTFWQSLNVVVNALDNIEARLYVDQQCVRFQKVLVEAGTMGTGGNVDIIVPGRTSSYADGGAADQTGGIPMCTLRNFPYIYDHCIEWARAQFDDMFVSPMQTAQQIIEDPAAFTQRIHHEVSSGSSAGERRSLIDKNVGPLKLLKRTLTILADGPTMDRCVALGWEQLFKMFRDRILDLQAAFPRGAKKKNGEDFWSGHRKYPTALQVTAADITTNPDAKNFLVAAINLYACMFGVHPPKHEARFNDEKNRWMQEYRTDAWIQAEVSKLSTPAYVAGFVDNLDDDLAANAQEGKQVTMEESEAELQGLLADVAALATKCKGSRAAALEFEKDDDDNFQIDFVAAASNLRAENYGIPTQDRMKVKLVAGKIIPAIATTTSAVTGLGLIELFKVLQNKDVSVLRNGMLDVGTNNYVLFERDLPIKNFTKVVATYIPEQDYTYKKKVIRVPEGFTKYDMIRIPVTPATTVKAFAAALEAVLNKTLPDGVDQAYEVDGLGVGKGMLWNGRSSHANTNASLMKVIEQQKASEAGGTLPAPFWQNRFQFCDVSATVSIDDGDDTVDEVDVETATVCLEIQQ
The assay can be described thus: Leishmania donovani Ubiquitin Activating Enzyme (LdE1). As to conditions: 30 µM. The assay is classed as functional.

In assay [3] the target is AMP-activated protein kinase, AMPK (Homo sapiens) (UniProt P54646+O43741+P54619+Q9UGJ0+Q9Y478+Q13131+Q9UGI9). The assay can be described thus: AMP-dependent Kinase enzyme assay. An in vitro enzyme assay that detects ADP turnover that is directly proportional to AMPK activity. This uses naive AMPK that is activated during the assay with MK-8722. It is filed as functional. The following applies: 30 µM.

Assay [4] has as its target Sialic acid-binding Ig-like lectin 9 (Homo sapiens) (UniProt Q9Y336). The assay can be described thus: Hs-Siglec9 ALPHAscreen SOP 20170721. As to conditions: 10 µM.
The subject of assay [5] is Trypanosoma cruzi. In words: Trypanosoma cruzi phosphomannomutase and mannose-1-phosphate guanylyltransferase assay. It is filed as functional. The following applies: 10 µM.
Assay [6] addresses T2, Arginase-2, mitochondrial (Homo sapiens) (UniProt P78540).
T2 sequence (whole entry): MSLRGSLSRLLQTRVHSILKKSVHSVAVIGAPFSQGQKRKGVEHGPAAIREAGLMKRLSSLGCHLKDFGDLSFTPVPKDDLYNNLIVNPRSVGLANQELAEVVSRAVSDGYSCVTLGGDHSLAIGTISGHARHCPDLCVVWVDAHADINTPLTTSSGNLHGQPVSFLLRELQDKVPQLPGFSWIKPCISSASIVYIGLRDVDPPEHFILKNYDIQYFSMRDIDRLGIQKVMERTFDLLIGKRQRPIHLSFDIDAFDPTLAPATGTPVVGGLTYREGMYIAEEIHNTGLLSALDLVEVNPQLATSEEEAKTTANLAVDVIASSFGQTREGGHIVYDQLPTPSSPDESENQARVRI
The assay can be described thus: in vitro enzyme assay to detect the production of urea directly proportional to the activity of Arginase II. Note: in the data most compounds retested in dose-response had high values. It is filed as functional. As to conditions: 33.3 µM.

Assay [7] has as its target T3, Proteasome subunit beta (Trypanosoma cruzi) (UniProt O96673).
T3 sequence (whole entry): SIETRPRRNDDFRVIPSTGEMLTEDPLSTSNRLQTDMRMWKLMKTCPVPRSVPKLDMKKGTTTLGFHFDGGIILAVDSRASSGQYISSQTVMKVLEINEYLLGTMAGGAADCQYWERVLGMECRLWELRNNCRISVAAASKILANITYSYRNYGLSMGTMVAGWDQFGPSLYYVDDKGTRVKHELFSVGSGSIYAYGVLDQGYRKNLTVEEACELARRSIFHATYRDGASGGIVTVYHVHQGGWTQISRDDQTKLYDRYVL
In words: Trypanosoma cruzi proteasome chymotrypsin-like activity (TcProtChymo) assay. Note: in the data most compounds retested in dose-response had high values. The assay is classed as functional. As to conditions: 9.37 µM.

The species entered for assay [8] is Homo sapiens. In words: To identify inhibition of the IFN signalling (Jak-Stat) pathway via expression of an eGFP reporter gene under the control of an IFN-stimulated response element (ISRE) containing MxA promoter. The assay is classed as functional. As to conditions: 30 µM.
Assay [9] addresses T4, Tyrosyl-tRNA synthetase, putative (Trypanosoma cruzi (strain CL Brener)) (UniProt Q4DSP6).
T4 sequence (whole entry): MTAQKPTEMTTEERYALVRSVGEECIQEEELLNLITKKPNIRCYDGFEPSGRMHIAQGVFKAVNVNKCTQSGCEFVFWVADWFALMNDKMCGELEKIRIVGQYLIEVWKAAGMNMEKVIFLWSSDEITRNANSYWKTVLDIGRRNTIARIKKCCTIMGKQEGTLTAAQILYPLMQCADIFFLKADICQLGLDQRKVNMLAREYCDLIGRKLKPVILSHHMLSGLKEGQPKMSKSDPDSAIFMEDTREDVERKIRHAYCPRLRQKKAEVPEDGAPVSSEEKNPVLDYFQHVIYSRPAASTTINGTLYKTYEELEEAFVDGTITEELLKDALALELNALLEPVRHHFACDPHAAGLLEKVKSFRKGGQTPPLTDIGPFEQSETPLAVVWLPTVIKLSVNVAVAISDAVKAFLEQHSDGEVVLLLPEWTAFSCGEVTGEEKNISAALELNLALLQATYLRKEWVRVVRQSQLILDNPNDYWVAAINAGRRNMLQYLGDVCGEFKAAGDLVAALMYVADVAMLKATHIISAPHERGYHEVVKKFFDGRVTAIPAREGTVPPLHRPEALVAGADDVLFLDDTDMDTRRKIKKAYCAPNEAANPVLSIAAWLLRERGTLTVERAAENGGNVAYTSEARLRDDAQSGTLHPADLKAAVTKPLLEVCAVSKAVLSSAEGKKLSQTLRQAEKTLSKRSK
In words: Trypanosoma cruzi tyrosyl tRNA synthetase (TcYRS) _High Tyrosine SOP. Note: in the data most compounds retested in dose-response had high values. It is filed as functional. The following applies: 30 µM.

The target in assay [10] is T4, Tyrosyl-tRNA synthetase, putative (Trypanosoma cruzi (strain CL Brener)). In words: Trypanosoma cruzi tyrosyl tRNA synthetase (TcYRS) SOP. The assay is classed as functional. The following applies: 30 µM.
Assay [11] deals with Chromo domain-containing protein 1 (Saccharomyces cerevisiae (strain ATCC 204508 / S288c) (Baker's yeast)) (UniProt P32657). In words: ScCHD-1 Enzyme Inhibition Assay. Note: in the data most compounds retested in dose-response had high values. The assay is classed as functional. As to conditions: 30 µM.
Chromo domain-containing protein 1 (Saccharomyces cerevisiae (strain ATCC 204508 / S288c) (Baker's yeast)), sequence (P32657 whole entry, the tested form may be a part): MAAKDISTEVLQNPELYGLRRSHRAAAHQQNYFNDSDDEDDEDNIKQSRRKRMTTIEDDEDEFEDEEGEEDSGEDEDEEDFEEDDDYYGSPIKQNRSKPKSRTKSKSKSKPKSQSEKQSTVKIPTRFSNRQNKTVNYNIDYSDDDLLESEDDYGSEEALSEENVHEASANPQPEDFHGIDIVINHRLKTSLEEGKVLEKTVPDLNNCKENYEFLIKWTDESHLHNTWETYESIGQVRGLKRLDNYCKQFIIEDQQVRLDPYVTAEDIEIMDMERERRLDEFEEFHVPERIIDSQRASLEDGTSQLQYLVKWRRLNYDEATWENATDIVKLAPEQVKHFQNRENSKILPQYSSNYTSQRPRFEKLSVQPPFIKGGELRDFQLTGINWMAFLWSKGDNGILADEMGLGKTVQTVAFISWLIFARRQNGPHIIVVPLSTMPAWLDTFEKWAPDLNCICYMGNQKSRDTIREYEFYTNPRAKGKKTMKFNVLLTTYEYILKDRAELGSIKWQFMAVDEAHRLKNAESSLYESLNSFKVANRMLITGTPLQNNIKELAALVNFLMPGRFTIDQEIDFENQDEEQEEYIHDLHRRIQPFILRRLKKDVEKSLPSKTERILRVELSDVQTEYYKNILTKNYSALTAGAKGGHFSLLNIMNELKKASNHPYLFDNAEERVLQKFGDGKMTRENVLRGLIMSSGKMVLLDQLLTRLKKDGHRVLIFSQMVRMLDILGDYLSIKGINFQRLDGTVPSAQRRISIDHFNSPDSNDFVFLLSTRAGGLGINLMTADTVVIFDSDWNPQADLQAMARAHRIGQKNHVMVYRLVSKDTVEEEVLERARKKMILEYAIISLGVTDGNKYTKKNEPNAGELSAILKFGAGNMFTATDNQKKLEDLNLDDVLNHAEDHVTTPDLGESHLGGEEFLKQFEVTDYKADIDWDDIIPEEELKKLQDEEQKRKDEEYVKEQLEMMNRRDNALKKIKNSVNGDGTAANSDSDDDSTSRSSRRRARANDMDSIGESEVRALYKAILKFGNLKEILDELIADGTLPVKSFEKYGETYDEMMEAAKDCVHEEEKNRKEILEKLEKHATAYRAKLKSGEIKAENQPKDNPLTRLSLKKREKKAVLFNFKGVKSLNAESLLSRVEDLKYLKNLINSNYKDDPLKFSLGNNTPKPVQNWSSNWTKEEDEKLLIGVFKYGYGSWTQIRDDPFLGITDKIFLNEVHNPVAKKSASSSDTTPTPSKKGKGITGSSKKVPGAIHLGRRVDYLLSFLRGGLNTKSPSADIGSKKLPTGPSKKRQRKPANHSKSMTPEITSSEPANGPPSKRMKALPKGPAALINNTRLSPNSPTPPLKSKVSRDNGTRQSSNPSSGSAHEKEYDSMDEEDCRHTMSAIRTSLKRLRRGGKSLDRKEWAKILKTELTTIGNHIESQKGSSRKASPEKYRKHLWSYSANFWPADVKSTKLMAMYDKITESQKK

Sialic acid-binding Ig-like lectin 9 (Homo sapiens), sequence (Q9Y336 whole entry): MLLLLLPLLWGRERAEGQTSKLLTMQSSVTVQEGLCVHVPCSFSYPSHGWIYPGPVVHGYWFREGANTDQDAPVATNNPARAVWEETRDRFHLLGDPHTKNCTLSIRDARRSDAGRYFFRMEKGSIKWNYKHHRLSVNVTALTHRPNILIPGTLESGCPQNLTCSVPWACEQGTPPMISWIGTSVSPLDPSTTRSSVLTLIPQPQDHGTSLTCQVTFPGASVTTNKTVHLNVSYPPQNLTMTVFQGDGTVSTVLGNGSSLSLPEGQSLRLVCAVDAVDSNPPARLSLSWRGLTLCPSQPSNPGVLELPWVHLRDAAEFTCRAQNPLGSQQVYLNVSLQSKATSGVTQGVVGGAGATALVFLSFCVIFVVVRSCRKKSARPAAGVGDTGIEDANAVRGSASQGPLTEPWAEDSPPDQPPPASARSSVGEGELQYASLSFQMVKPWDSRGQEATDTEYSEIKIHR
Protein translocase subunit SecA (Escherichia coli (strain K12)), sequence (P10408 whole entry): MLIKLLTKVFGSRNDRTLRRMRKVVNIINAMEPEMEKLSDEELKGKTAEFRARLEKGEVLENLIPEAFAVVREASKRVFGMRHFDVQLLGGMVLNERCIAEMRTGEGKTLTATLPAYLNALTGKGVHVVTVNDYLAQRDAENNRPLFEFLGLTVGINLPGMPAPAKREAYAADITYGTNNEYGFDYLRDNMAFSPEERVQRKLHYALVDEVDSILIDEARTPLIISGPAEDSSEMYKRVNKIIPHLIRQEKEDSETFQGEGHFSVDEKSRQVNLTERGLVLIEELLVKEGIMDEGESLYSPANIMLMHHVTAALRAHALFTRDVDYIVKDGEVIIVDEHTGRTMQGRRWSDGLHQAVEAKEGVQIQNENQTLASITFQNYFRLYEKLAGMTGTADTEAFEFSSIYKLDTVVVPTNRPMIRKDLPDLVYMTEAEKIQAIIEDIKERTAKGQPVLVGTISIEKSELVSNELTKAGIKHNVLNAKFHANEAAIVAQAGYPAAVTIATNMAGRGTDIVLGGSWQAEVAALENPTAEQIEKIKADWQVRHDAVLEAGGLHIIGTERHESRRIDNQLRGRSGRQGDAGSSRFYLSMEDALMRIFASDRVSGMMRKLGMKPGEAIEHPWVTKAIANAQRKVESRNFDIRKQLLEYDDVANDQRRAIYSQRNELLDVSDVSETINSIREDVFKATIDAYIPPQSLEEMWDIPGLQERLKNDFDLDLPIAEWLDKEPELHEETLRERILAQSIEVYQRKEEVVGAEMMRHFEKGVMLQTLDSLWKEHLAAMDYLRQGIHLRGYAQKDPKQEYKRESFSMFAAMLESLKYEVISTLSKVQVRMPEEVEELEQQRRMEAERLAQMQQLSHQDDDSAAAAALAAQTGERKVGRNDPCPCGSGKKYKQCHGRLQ

On to `c1sc(C2CCCC2)nc1CN1CCn2c(nnc2C2CC2)C1`, for which the Percent Effect in assay [1] is -6.12%; in assay [2], 5.41%; in assay [3] it was 0.718%; in [4] it was -3.09%; in assay [5] it was -2.14%; in assay [6] it was -0.554%. The Percent Effect is 10.4% in assay [7]; 37.1% in assay [8]; 10.9% in [9]; 15.8% in assay [10]; -4.21% in assay [11].
Take `CNC(=O)CSc1nc2c(cnn2Cc2ccc(F)cc2)c(=O)[nH]1`: the Percent Effect was -1.62% in assay [1]; 11% in [2]; 8.78% in assay [3]; 2.62% in [4]; -3.33% in assay [5]; 0% in [6]. The Percent Effect in assay [7] is 16.5%; in [8] it was 33.3%; in assay [9] it was 0%; in assay [10], 10%; in assay [11] it was -6.75%.
For `CC(C)N(C)Cc1cn2c(n1)CN(C(=O)Cc1ccsc1)CC2`, the Percent Effect in assay [1] was -5.71%; in assay [2], 2.74%; in [3] it was 3.83%; in [4] it was 1.25%; in assay [5] it was -2.78%; in assay [6], -2%. For the same compound, the Percent Effect in assay [7] was 7.28%; in [8] it was -1.74%; in [9], 5.21%; in assay [10] it was 6.17%; in [11], -0.437%.
As for `Cc1nc2cc(O)nn2c(C)c1CCC(=O)N(C)Cc1cscn1`, the Percent Effect in [1] is -7.5%; in [2], 18.4%; in assay [3] it was -470%; in [4] it was -2.99%; in assay [5], 8.08%; in assay [6], -4.73%. Also, the Percent Effect in [7] was 6.42%; in assay [8], 15.6%; in assay [9], -6.38%; in assay [10] it was 5.2%; in [11], -11.6%.
In the case of `COc1c(CNCCNC(=O)c2ccc(C)cc2)c(C)nn1C`, the Percent Effect in assay [1] was -5.75%; in [2], 13.5%; in [3], -5.83%; in assay [4], 19.1%; in assay [5] it was 6.96%; in assay [6], -2.4%. For the same compound, the Percent Effect in assay [7] is 5.57%; in [8] it was -9.3%; in assay [9] it was 7.92%; in assay [10] it was 28.1%; in assay [11], -7.35%.
Consider `CC(C)c1nccn1C1CCCN(C(=O)c2ccc3[nH]nnc3c2)C1` (stereo unspecified), for which the Percent Effect was -8.55% in assay [1]; 7.79% in assay [2]; -5.52% in assay [3]; -4.53% in [4]; 9.89% in assay [5]; -1.05% in assay [6]. In addition, the Percent Effect in assay [7] was 19%; in assay [8], -2.41%; in [9], 4.76%; in assay [10], 11.8%; in [11], -22.9%.
`CO[C@H]1CN(C(=O)c2ccc3oc(C)cc3c2)CC[C@@]12CCCO2`: the Percent Effect in assay [1] is -0.467%; in assay [2] it was 1.35%; in assay [3] it was 11.4%; in assay [4], 2.79%; in assay [5], 0.593%; in assay [6], -0.696%. Further, the Percent Effect was 5.77% in assay [7]; -10.3% in assay [8]; 0% in [9]; -1.3% in assay [10]; -11.8% in assay [11].
Take `Cc1ccc(CC(=O)N2CC[C@@H]3CN(CCN(C)C)CCO[C@@H]3C2)cc1`: the Percent Effect is -0.0347% in [1]; 8.11% in [2]; 9.51% in [3]; -10.3% in assay [4]; -7.33% in assay [5]; 2.87% in [6]. For the same compound, the Percent Effect in assay [7] is 19.7%; in assay [8] it was 4.98%; in assay [9], 4.32%; in [10], 5.13%; in assay [11] it was -4.03%.
Consider `CN(C)C(=O)Cc1ccc(NC(=O)NC2CCCCC2)cc1`, for which the Percent Effect was -1.35% in assay [1]; -5.41% in assay [2]; -1.19% in assay [3]; 3.35% in assay [4]; 6.56% in assay [5]; -2.86% in assay [6]. The Percent Effect in assay [7] was 16%; in assay [8], 11%; in assay [9] it was 1.59%; in assay [10], 7.32%; in assay [11] it was -0.0586%.
As to `CCCNC(=O)N1CCC(Oc2cc(C)ccc2F)(C(=O)O)CC1`, the Percent Effect in assay [1] was -2.42%; in assay [2] it was 9.72%; in [3], -3.19%; in [4] it was 22.9%; in [5], 6.9%; in [6] it was 24.3%. Moreover, the Percent Effect in assay [7] was 1.75%; in assay [8], -5.25%; in assay [9] it was -1.05%; in assay [10], 10.3%; in [11], -1.57%.
With `Cn1cc(C[C@H]2[C@@H](O)CCN2C(=O)C2CC=CC2)cn1`, the Percent Effect is -1.02% in assay [1]; 7.79% in [2]; 8.48% in assay [3]; -3.96% in [4]; 0.69% in assay [5]; 12.3% in assay [6]. Further, the Percent Effect in assay [7] was 17.8%; in assay [8] it was 26.4%; in assay [9], 1.06%; in assay [10], 14.1%; in assay [11], -9.76%.
